# Records with an inconclusive call do not appear. Values without a mark were called inactive. Calls of active or inactive are those of the source. The call rests on the fitted dose curve; in most records, active means well fitted curve in the direction sought with a large enough effect; inconclusive means small, poorly fitted or top-dose-only effect, or another doubt; inactive means no such curve, though single readings can be large; an effect the other way counts as inactive or inconclusive.
# Assay: qHTS for differential inhibitors of proliferation of Plasmodium falciparum line 3D7 (AID 1876);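 on activity, negative = inhibition: parasite growth measured after three days of culture; 0% = vehicle wells and -100% = reference inhibitor wells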
# Settings: P. falciparum 3D7 proliferation inhibition; series mostly up to 28.7 µM; activity, negative = inhibition: at the top concentration
# Potency means the concentration at half of the fitted maximal effect.
Structure (SMILES),Potency,"activity, negative = inhibition [%]"
O=c1[nH]c2cc(Cl)c(Cl)cc2[nH]c1=O,2.51 µM (active),
O=S(=O)(c1cccc2c(I)cccc12)N1CCCNCC1,,5.19
C=CC(N)CCC(=O)O (configuration not stated),,-14
O=C(c1cc(O)c(O)c([N+](=O)[O-])c1)c1ccccc1F,,-2.23
NC(CCCP(=O)(O)O)C(=O)O (configuration not stated),,-1.78
Cn1c(=O)c2[nH]c(-c3ccccc3)nc2n(C)c1=O,,0.626
CN1C2CCC1CC(OC(=O)C(O)c1ccccc1)C2 (configuration not stated),,-0.813
CCCCCCCCCCCCCCCCCC(=O)NCC(COP(=O)([O-])OCC[N+](C)(C)C)OCC (configuration not stated),,4.59
COc1cc2nc(N3CCN(C(=O)OCc4ccccc4)C(C(=O)NC(C)(C)C)C3)nc(N)c2cc1OC (configuration not stated),3.16 µM (active),
O=C(O)c1cc(=O)c2c(Cl)cc(Cl)cc2[nH]1,,-0.374
CCCN(CC1CC1)c1nc(C)nc(Nc2c(Cl)cc(Cl)cc2Cl)c1Cl,2.82 µM (active),
OC[C@H]1O[C@@H](n2cnc3c(NC4CCCCC4)ncnc32)[C@H](O)[C@@H]1O,,-5.44
CN1CCC[C@H]1c1cccnc1,,0.251
COc1cc(C(O)CO)ccc1OS(=O)(=O)O (configuration not stated),,-8.09
N[C@@H](CC(=O)O)C(=O)O,,-2.98

# Assay: qHTS for differential inhibitors of proliferation of Plasmodium falciparum line D10 (AID 1877);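 further: parasites grown with compound for 72 h before DNA staining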;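 on activity change, negative = inhibition: plate controls were vehicle wells for no effect and reference inhibitor wells for full effect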
# Settings: series mostly up to 28.7 µM; activity change, negative = inhibition: at the top concentration
Structure (SMILES),Potency,"activity change, negative = inhibition [%]"
Oc1ccc(C2CNCc3sccc32)cc1O (configuration not stated),11.2 µM (active),
O=S(=O)(c1cccc2c(I)cccc12)N1CCCNCC1,,-2.42
C=CC(N)CCC(=O)O (configuration not stated),,-10.8
O=C(c1cc(O)c(O)c([N+](=O)[O-])c1)c1ccccc1F,,-23.7
NC(CCCP(=O)(O)O)C(=O)O (configuration not stated),,-9.09
Fc1cccc(/C=N/N=C/c2cccc(F)c2)c1,,-0.918
Cn1c(=O)c2[nH]c(-c3ccccc3)nc2n(C)c1=O,,-8
CN1C2CCC1CC(OC(=O)C(O)c1ccccc1)C2 (configuration not stated),,-15.5
CCCCCCCCCCCCCCCCCC(=O)NCC(COP(=O)([O-])OCC[N+](C)(C)C)OCC (configuration not stated),14.1 µM (active),
COc1cc2nc(N3CCN(C(=O)OCc4ccccc4)C(C(=O)NC(C)(C)C)C3)nc(N)c2cc1OC (configuration not stated),10 µM (active),
O=C(O)c1cc(=O)c2c(Cl)cc(Cl)cc2[nH]1,,-16.2
NCCSSCCN,,-5.75
CCCN(CC1CC1)c1nc(C)nc(Nc2c(Cl)cc(Cl)cc2Cl)c1Cl,3.98 µM (active),
OC[C@H]1O[C@@H](n2cnc3c(NC4CCCCC4)ncnc32)[C@H](O)[C@@H]1O,,-11.8
CN1CCC[C@H]1c1cccnc1,,-9.19
COc1cc(C(O)CO)ccc1OS(=O)(=O)O (configuration not stated),,-16.7
CCCCCCCCCCCCCCCCCCNC(=O)OCC(COP(=O)([O-])OCC[n+]1ccsc1)OC (configuration not stated),,-19.4
N[C@@H](CC(=O)O)C(=O)O,,-8.7
CN1CCc2cc(O)c(O)cc2C(c2ccccc2)C1 (configuration not stated),12.6 µM (active),

# Assay: qHTS for differential inhibitors of proliferation of Plasmodium falciparum line Dd2 (AID 1882); further: nearly all actives have a fitted effect of over 65% in size;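 on activity change, negative = inhibition: plate controls were DMSO vehicle for no effect and 0.29 µM artemisinin for full effect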
# Settings: Potency: Plasmodium falciparum Dd2 proliferation inhibition; series mostly up to 28.7 µM; activity change, negative = inhibition: at the top concentration
# How it was run: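 SYBR Green DNA fluorescence (ex 485, em 535 nm) after overnight lysis quantifies parasite growth; compound exposure lasted 72 h at 37 C on infected red cells at 2.5% hematocrit, 0.3% parasitemia (final). Artemisinin 0.29 uM and vehicle wells define normalization.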
Structure (SMILES),"activity change, negative = inhibition [%]",Potency
O=c1[nH]c2cc(Cl)c(Cl)cc2[nH]c1=O,-2.91,
Oc1ccc(C2CNCc3sccc32)cc1O (configuration not stated),,8.91 µM (active)
C=CC(N)CCC(=O)O (configuration not stated),-5.6,
O=C(c1cc(O)c(O)c([N+](=O)[O-])c1)c1ccccc1F,-9.56,
NC(CCCP(=O)(O)O)C(=O)O (configuration not stated),2.62,
Fc1cccc(/C=N/N=C/c2cccc(F)c2)c1,0.6,
Cn1c(=O)c2[nH]c(-c3ccccc3)nc2n(C)c1=O,-9.85,
CN1C2CCC1CC(OC(=O)C(O)c1ccccc1)C2 (configuration not stated),-9.79,
CCCCCCCCCCCCCCCCCC(=O)NCC(COP(=O)([O-])OCC[N+](C)(C)C)OCC (configuration not stated),1.4,
COc1cc2nc(N3CCN(C(=O)OCc4ccccc4)C(C(=O)NC(C)(C)C)C3)nc(N)c2cc1OC (configuration not stated),,8.91 µM (active)
O=C(O)c1cc(=O)c2c(Cl)cc(Cl)cc2[nH]1,2.23,
NCCSSCCN,7.24,
CCCN(CC1CC1)c1nc(C)nc(Nc2c(Cl)cc(Cl)cc2Cl)c1Cl,,11.2 µM (active)
OC[C@H]1O[C@@H](n2cnc3c(NC4CCCCC4)ncnc32)[C@H](O)[C@@H]1O,2.22,
CN1CCC[C@H]1c1cccnc1,3.46,
COc1cc(C(O)CO)ccc1OS(=O)(=O)O (configuration not stated),-2.47,
CCCCCCCCCCCCCCCCCCNC(=O)OCC(COP(=O)([O-])OCC[n+]1ccsc1)OC (configuration not stated),3.14,
N[C@@H](CC(=O)O)C(=O)O,0.466,

# Assay: qHTS for differential inhibitors of proliferation of Plasmodium falciparum line W2 (AID 1883);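 further: parasites grown with compound for 72 h before lysis and staining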;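 on activity change, negative = inhibition: 0% = vehicle wells and -100% = control inhibitor wells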
# Settings: Potency: Plasmodium falciparum W2 proliferation inhibition; series mostly up to 28.7 µM; activity change, negative = inhibition: at the top concentration
Structure (SMILES),Potency,"activity change, negative = inhibition [%]"
O=c1[nH]c2cc(Cl)c(Cl)cc2[nH]c1=O,3.55 µM (active),
Oc1ccc(C2CNCc3sccc32)cc1O (configuration not stated),11.2 µM (active),
O=S(=O)(c1cccc2c(I)cccc12)N1CCCNCC1,7.08 µM (active),
C=CC(N)CCC(=O)O (configuration not stated),,-0.645
NC(CCCP(=O)(O)O)C(=O)O (configuration not stated),,-3.7
O=c1[nH]c2ccccc2n1CCCN1CCN(C(c2ccccc2)c2ccccc2)CC1,4.47 µM (active),
COc1cc2nc(N3CCN(C(=O)OCc4ccccc4)C(C(=O)NC(C)(C)C)C3)nc(N)c2cc1OC (configuration not stated),2.24 µM (active),
O=C(O)c1cc(=O)c2c(Cl)cc(Cl)cc2[nH]1,,-23
NCCSSCCN,,0.685
CCCN(CC1CC1)c1nc(C)nc(Nc2c(Cl)cc(Cl)cc2Cl)c1Cl,3.16 µM (active),
CN1CCC[C@H]1c1cccnc1,,11.2
COc1cccc(OC)c1OCCNCC1COc2ccccc2O1 (configuration not stated),3.98 µM (active),
COc1cc(C(O)CO)ccc1OS(=O)(=O)O (configuration not stated),,-5.2
N[C@@H](CC(=O)O)C(=O)O,,-27.9
CN1CCc2cc(O)c(O)cc2C(c2ccccc2)C1 (configuration not stated),10 µM (active),
